# Active and inactive are the calls of the source.
# Tests used:
# [1] = optical density shifts of acrAB sulA E. coli – strain DRC41, OD650, 48 h, E. coli filamentation inducer project, primary screen (AID 1152); conditions: higher = more signal, called active from +8 up or from −8 down;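 also: E. coli MC1000 strain DRC41 lacking acrAB efflux pump and sulA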
# [2] = probe aLefty1 binding on compound microarray – biochemical, small-molecule microarray, 635/667 nm fluorescence, primary screen (AID 1153); conditions: higher = more signal;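 also: score merges spot fluorescence with signal-to-noise ratio from the scanned slide images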
# [3] = plasmodial surface anion channel blockers, osmotic lysis – cell-based, P. falciparum Indochina, OD700, 1 h, primary screen (AID 1154); conditions: P. falciparum Indochina infected RBC osmotic lysis, higher = more signal, called active from +8 up or from −8 down
# [4] = plasmodial surface anion channel blockers, osmotic lysis – cell-based, P. falciparum Indochina, OD700, 2 h, primary screen (AID 1155);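 also: lysis reports solute entry through the parasite surface anion channel PSAC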; conditions: P. falciparum Indochina infected erythrocytes, higher = more signal, called active from +8 up or from −8 down
# [5] = changes in parasitized red cell lysis, either direction – P. falciparum Indochina, OD700, 3 h, PSAC antagonist project, primary screen (AID 1156); conditions: P. falciparum-infected erythrocytes, osmotic lysis, higher = more signal, called active from +8 up or from −8 down
# [6] = plasmodial surface anion channel blockers, osmotic lysis – cell-based, P. falciparum Indochina, OD700, 18 h, primary screen (AID 1157); conditions: P. falciparum Indochina infected erythrocytes, osmotic lysis OD700, 18 h; higher = more signal, called active from +8 up or from −8 down
# [7] = S6 kinase pathway phospho-S6 level changes – cell-based, A549, cytoblot, luminescence, serum-stimulated, primary screen (AID 1158); conditions: 5 h, higher = more signal;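 also: serum-stimulated A549 lung adenocarcinoma cells; signal is phosphorylated S6 detected by cytoblot immunostaining with HRP secondary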
# [8] = biological target: NADPH oxidase 2 (Homo sapiens) (UniProt P04839); experiment: compounds shifting NOX2 Amplex Red fluorescence – cell-based, HEK293-NOX2, PMA-stimulated, NOX inhibitor project, primary screen (AID 1159); conditions: 45 min, higher = more signal, called active from +8 up or from −8 down; also: test concentration not given here
# [9] = biological target: NADPH oxidase 4 (Homo sapiens) (UniProt Q9NPH5); experiment: compounds shifting NOX4 Amplex Red fluorescence – cell-based, HEK293-NOX4, tetracycline-induced, NOX inhibitor project, primary screen (AID 1160); conditions: HEK293-NOX4, Amplex Red H2O2 fluorescence, 45 min; higher = more signal, called active from +8 up or from −8 down
# [10] = biological target: NADPH oxidase 5 (Homo sapiens) (UniProt Q96PH1); experiment: compounds shifting NOX5 Amplex Red fluorescence – cell-based, HEK293-NOX5, NOX inhibitor project, primary screen (AID 1161); conditions: HEK293-NOX5, ionomycin, 45 min, higher = more signal
# [11] = compound effects on lung adenocarcinoma cell viability – A549, calcein-AM fluorescence, 48 h, basal, profiling panel (AID 1162); conditions: higher = more signal; also: test concentration not given here
# [12] = compound effects on differentiated 3T3-L1 adipocyte viability – cell-based, 3T3-L1 adipocytes, calcein-AM fluorescence, 48 h, basal, profiling panel (AID 1163); conditions: 3T3-L1 adipocytes viability, higher = more signal; also: test concentration not given here
# [13] = compound effects on hepatocellular carcinoma cell viability – HepG2, calcein-AM fluorescence, 48 h, basal, profiling panel (AID 1164); conditions: higher = more signal; also: test concentration not given here
# [14] = compound effects on multiple myeloma cell viability – MM1S, calcein-AM fluorescence, 48 h, basal, profiling panel (AID 1165); conditions: higher = more signal; also: test concentration not given here
# [15] = calcein-AM signal in unstimulated myeloma cells – cell-based, calcein-AM fluorescence, 48 h, PK04 Diversity Set, profiling panel (AID 1166); conditions: RPMI8226 myeloma viability, higher = more signal;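 also: cells grown under basal conditions without added stimulus; test concentration not given here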
# [16] = JC-1 mitochondrial signal, unstimulated HepG2 cells – cell-based, JC-1 fluorescence, 24 h, 100 nL compound, profiling panel (AID 1167); conditions: HepG2 mitochondrial potential, higher = more signal; also: test concentration not given here
# [17] = JC-1 mitochondrial signal, unstimulated adipocytes – cell-based, JC-1 fluorescence, 3T3-L1 adipocytes, 24 h, 100 nL compound, profiling panel (AID 1168); conditions: JC-1 mitochondrial fluorescence, higher = more signal, called active from +8 up or from −8 down; also: test concentration not given here
# [18] = JC-1 mitochondrial signal, unstimulated myeloma cells – cell-based, JC-1 fluorescence, RPMI8226, 24 h, 100 nL compound, profiling panel (AID 1169); conditions: JC-1 mitochondrial potential fluorescence, higher = more signal; also: test concentration not given here
# [19] = JC-1 mitochondrial signal, unstimulated MM1S myeloma – cell-based, JC-1 fluorescence, 24 h, 100 nL compound, profiling panel (AID 1170); conditions: MM1S mitochondrial potential, higher = more signal; also: test concentration not given here
# [20] = resazurin metabolic signal in A549 cells – cell-based, resazurin fluorescence, 24 h, PK04 Diversity Set, profiling panel (AID 1171); conditions: A549 viability, higher = more signal, called active from +8 up or from −8 down; also: test concentration not given here
# Sequence of NADPH oxidase 5 (Homo sapiens) (Q96PH1 whole entry, looked up): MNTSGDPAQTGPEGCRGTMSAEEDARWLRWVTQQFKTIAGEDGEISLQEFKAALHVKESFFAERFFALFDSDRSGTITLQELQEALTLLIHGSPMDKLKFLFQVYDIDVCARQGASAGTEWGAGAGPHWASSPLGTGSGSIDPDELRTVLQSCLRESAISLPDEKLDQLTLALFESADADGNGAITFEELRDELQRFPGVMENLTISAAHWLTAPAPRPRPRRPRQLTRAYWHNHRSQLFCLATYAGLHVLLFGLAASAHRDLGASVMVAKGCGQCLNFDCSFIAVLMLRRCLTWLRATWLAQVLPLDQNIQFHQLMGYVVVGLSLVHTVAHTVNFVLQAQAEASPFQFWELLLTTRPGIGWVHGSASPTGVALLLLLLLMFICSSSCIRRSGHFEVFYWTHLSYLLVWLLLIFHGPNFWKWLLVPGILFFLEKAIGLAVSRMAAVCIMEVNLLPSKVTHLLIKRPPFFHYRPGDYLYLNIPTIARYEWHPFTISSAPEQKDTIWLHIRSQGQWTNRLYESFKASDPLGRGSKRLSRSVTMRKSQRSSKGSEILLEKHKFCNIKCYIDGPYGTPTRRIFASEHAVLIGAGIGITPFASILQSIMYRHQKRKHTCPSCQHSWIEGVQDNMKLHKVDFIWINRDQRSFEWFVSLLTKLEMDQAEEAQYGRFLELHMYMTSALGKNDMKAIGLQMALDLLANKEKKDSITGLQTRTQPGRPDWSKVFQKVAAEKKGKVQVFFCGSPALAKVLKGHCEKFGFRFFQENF
# Sequence of NADPH oxidase 4 (Homo sapiens) (Q9NPH5 whole entry, looked up): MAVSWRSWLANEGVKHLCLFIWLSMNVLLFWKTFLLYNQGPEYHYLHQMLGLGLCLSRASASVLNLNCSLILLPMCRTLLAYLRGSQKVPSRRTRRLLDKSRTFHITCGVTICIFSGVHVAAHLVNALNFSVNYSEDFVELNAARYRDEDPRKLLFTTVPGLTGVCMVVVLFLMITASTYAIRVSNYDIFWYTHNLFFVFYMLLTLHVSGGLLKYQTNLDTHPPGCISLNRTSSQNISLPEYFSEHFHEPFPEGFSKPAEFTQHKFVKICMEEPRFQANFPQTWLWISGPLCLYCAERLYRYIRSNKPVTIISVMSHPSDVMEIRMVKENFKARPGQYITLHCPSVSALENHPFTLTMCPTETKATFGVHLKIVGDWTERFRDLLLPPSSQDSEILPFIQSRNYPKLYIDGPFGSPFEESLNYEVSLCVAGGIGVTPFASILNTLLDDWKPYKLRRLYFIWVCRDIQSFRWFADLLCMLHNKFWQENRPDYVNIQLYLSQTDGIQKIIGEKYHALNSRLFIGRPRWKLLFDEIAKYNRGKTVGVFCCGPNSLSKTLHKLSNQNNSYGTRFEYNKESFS
# Sequence of NADPH oxidase 2 (Homo sapiens) (P04839 whole entry, looked up): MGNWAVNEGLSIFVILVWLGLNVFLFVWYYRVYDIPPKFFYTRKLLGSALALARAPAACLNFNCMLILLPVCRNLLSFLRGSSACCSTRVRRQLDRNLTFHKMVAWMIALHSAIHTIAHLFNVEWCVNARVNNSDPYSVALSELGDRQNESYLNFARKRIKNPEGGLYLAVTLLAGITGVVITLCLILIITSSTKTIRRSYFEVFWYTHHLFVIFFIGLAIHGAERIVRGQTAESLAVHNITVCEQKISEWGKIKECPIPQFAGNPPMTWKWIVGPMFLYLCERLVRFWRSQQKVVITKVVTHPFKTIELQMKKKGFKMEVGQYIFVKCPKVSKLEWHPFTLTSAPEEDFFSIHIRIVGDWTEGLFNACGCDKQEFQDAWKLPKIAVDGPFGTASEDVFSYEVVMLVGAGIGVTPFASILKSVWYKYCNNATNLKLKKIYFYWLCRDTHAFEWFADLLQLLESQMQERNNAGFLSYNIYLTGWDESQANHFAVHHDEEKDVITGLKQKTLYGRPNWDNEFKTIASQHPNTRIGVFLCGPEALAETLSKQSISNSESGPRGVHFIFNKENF
SMILES,z-score [1],composite z-score [2],z-score [3],z-score [4],z-score [5],z-score [6],z-score [7],z-score [8],z-score [9],z-score [10],z-score [11],z-score [12],z-score [13],z-score [14],z-score [15],z-score [16],z-score [17],z-score [18],z-score [19],z-score [20]
CC(C)C[C@@H]1NC(=O)C([C@@H](C)OCc2ccccc2)NC(=O)[C@@]23C(=O)N[C@@H](Cc4ccccc4)C2[C@H](C)[C@@]2(C)O[C@H]2C3/C=C/CC/C=C/CNC1=O (stereo not given in full),0.757 (inactive),-0.164,1.35 (inactive),-0.601 (inactive),-0.0722 (inactive),-1.61 (inactive),0.189,0.681 (inactive),0.98 (inactive),-0.24,-0.638,1.58,0.0538,-1.31,-2.32,2,0.17 (inactive),-0.478,-0.638,-0.785 (inactive)
COC(=O)[C@H](Cc1ccc(O)cc1)N1CC2=CCCC=C[C@@H]2[C@H]1[C@H](O)Cc1ccccc1,1.42 (inactive),-0.149,3.23 (inactive),-1.53 (inactive),-0.241 (inactive),-2.05 (inactive),0.814,0.63 (inactive),-3.8 (inactive),-2.8,0.852,0.308,-0.231,-3.12,-0.833,-1.68,-0.501 (inactive),-0.521,-1.58,0.481 (inactive)
COC(=O)[C@@]1(Cc2ccc(OC)cc2)[C@H]2c3cc(C(=O)N4CCCC4)n(CCc4ccc(OC)c(Br)c4)c3C[C@H]2CN1C(=O)c1ccccc1,-0.536 (inactive),0.291,2.64 (inactive),0.809 (inactive),-0.0758 (inactive),0.568 (inactive),0.348,0.798 (inactive),0.0418 (inactive),-0.759,-0.572,-0.3,0.347,-0.245,-1.51,2.24,-0.641 (inactive),-0.767,-0.569,0.568 (inactive)
CC(C)C[C@@H]1NC(=O)[C@H]2C[C@@H](C(=O)NCCCCCCNC(=O)CS)[C@@H](c3ccc(O)cc3)N2C1=O,0.13 (inactive),-0.0603,7.66 (inactive),0.64 (inactive),1.4 (inactive),-0.0166 (inactive),0.795,1.64 (inactive),0.633 (inactive),0.755,-0.889,0.197,-0.301,-0.397,0.266,-1.74,0.193 (inactive),0.486,-5.59e-05,0.0225 (inactive)
C=C(C(=O)CC[C@@H](OC(C)=O)c1cccc(OCCO)c1)C(C)C,-0.369 (inactive),0.11,3.09 (inactive),-0.0769 (inactive),1.38 (inactive),0.0127 (inactive),-0.78,0.825 (inactive),-1.12 (inactive),-1.05,-0.351,0.0938,-0.351,-1.54,-0.0608,-1.55,0.216 (inactive),0.592,0.484,-0.326 (inactive)
C=CCC(OC(C)=O)[C@@H]1[C@@H](N(Cc2cccc3ccccc23)C(=O)c2ccc(C)cc2)c2cc(OCCCO)ccc2N1C(=O)c1ccc2ccccc2n1 (stereo not given in full),2.18 (inactive),0.0009,1.83 (inactive),-0.623 (inactive),-1.16 (inactive),-1.37 (inactive),1.62,-0.604 (inactive),0.807 (inactive),2.44,0.375,0.694,1.14,0.823,-0.473,2.11,0.199 (inactive),0.187,-1.25,0.34 (inactive)
C=C(/C(=C/C[C@H](OC(=O)c1ccncc1)c1ccccc1OCCO)c1cc(C(=O)OC)ccc1OC)C(C)C,-0.458 (inactive),0.428,14.9 (active),2.53 (inactive),2.19 (inactive),1.02 (inactive),0.222,1.22 (inactive),-0.614 (inactive),-1.29,0.0292,0.322,-0.275,-1.85,-0.122,0.589,-0.617 (inactive),-0.429,0.00378,1.47 (inactive)
Cc1ccc(F)cc1S(=O)(=O)N[C@@H]1CCN(Cc2ccc3[nH]ccc3c2)C1,-5.9 (inactive),-0.238,3.05 (inactive),0.843 (inactive),0.255 (inactive),0.673 (inactive),-0.0977,-0.163 (inactive),-1.11 (inactive),-1.96,0.173,-0.939,-0.696,-3.43,-1.63,-1.33,-0.261 (inactive),0.321,-1.34,-0.0035 (inactive)
CC(C)CNC(=O)[C@@H]1c2ccccc2C(=O)N(CC23CC4CC(CC(C4)C2)C3)[C@H]1c1ccc(CO)cc1,0.075 (inactive),-0.0559,0.317 (inactive),-0.93 (inactive),-0.348 (inactive),-1.22 (inactive),0.84,-0.234 (inactive),-0.616 (inactive),-1.78,0.226,0.918,0.537,0.107,-0.35,1.38,1.64 (inactive),-0.217,-0.0634,0.915 (inactive)
